Here are results for 5 molecules from PubChem BioAssay AID876 (University of Pittsburgh Molecular Library Screening Center, 2007).

Structures are written as SMILES. The list shows a part of the results. Values without a mark were called inactive. The rule behind the calls is not given here.

The nature of this assay: redox cycling hydrogen peroxide generation, dose response, artefact control for Plk1 PBD inhibitor project, biochemical (AID 876). The settings on record: redox cycling H2O2 generation, DTT, counter-screen. In general terms: Counterscreens check selectivity or assay interference.
For `COc1ccc(Nc2oc(-c3ccccc3Cl)nc2C#N)cc1`, the EC50 – broadly, the concentration at which the effect is half-maximal – is over 50 µM.

On to `CCOC(=O)c1cc2n(c1N)-c1ccccc1C2=O`, for which the EC50 was over 50 µM. The same measure for `Oc1ccc2ccc3cccc[n+]3c2c1`: over 50 µM; for `CC1(C)CC(=O)C=C(NCc2ccncc2)C1`: over 50 µM; for `O=C(NCCc1ccccc1)/C(=C\c1ccc([N+](=O)[O-])cc1)NC(=O)c1ccccc1`: over 50 µM.
